Consider nine compounds from PubChem BioAssay (NCI).

Each structure is given as a SMILES string. About 83,000 compounds went through this panel and 20% of them were active in at least one assay; those are over-represented in the sample as a whole.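 Testing used 96-well plates and a 48-hour single-concentration exposure. Example: -40 means 40% of the starting cells died.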 Values without a mark were called inactive. Active and inactive are the calls of the source. The calls were made as follows: active = growth percent below 10; inactive = the rest.

Some test systems named below: NCI-H23 lung; NCI-H226 lung; NCI-H322M lung; NCI-H460 lung; HOP-92 NSCLC; NCI-H522 lung; A549/ATCC NSCLC; 786-0 renal; COLO 205 colon; DU-145 prostate; K-562 leukemia; MALME-3M melanoma; MDA-MB-231 breast; RXF 393 renal; SF-268 CNS; SF-539 CNS; UACC-257 melanoma; M14 melanoma; SF-295 CNS.
Common to all, as to assay: NCI-60 one-dose screen, 48 h (100 = growth as untreated, 0 = no growth, -100 = all killed)
Holding throughout (settings): 10 µM unless noted

Turning to `CCOCC(O)(c1ccc(Cl)cc1)c1ccc(Cl)cc1`, the growth with NCI-H23 lung was 95.1%; in the experiment with NCI-H226 lung it was 113%; with NCI-H322M lung, 93.9%; with NCI-H460 lung it was 107%; in the experiment with HOP-92 NSCLC, 107%; in the experiment with NCI-H522 lung, 89.4%. The growth was 83.2% in the experiment on A549/ATCC NSCLC; 104% with 786-0 renal; 111% in the experiment with COLO 205 colon; 96.1% in the experiment with DU-145 prostate; 88.1% in the experiment on K-562 leukemia; 103% with MALME-3M melanoma. In addition, the growth was 100% with MDA-MB-231 breast; 117% in the experiment with RXF 393 renal; 97.4% in the experiment on SF-268 CNS; 104% with SF-539 CNS; 94.1% in the experiment with UACC-257 melanoma; 114% in the experiment with M14 melanoma.
Take `CCCOC(=O)C1c2cc3c(cc2CC(C)C1C(=O)OCCC)OCO3` (stereo not given): the growth in the experiment with NCI-H23 lung was 85.8%; in the experiment on NCI-H226 lung, 94.1%; with NCI-H322M lung, 80.9%; with NCI-H460 lung, 103%; in the experiment on HOP-92 NSCLC it was 70.3%; in the experiment on NCI-H522 lung, 70%. For the same compound, the growth with A549/ATCC NSCLC is 92.6%; in the experiment with 786-0 renal, 94.5%; in the experiment with COLO 205 colon, 121%; in the experiment on DU-145 prostate, 112%; with K-562 leukemia, 99.6%; with MALME-3M melanoma, 104%. In addition, the growth in the experiment on MDA-MB-231 breast was 90%; with RXF 393 renal, 93.3%; in the experiment with SF-268 CNS it was 106%; in the experiment on SF-295 CNS, 83%; in the experiment on SF-539 CNS it was 122%; with UACC-257 melanoma, 76.9%. The growth in the experiment on M14 melanoma is 100%.
With `Cc1cc(C)cc(Nc2cc(C)nc3nc(C(F)(F)F)nn23)c1`, the growth is 40% in the experiment on NCI-H23 lung; 37.8% with NCI-H226 lung; 25% in the experiment on NCI-H322M lung; 11% with NCI-H460 lung; 69.8% in the experiment with HOP-92 NSCLC; 6.54% (active) in the experiment on NCI-H522 lung. Moreover, the growth is 27.5% with A549/ATCC NSCLC; 36.6% with 786-0 renal; 16.7% in the experiment on COLO 205 colon; 38.1% with DU-145 prostate; 20.2% with K-562 leukemia; 45.5% in the experiment on MALME-3M melanoma. In addition, the growth is 50.1% in the experiment on MDA-MB-231 breast; 52.1% in the experiment with RXF 393 renal; 28.7% in the experiment with SF-268 CNS; 4.14% (active) in the experiment on SF-539 CNS; 30.7% in the experiment with UACC-257 melanoma; 24% with M14 melanoma.
Consider `O=C1/C(=C\c2cccn2Cc2ccc(F)cc2)c2ccccc2N1c1c(Cl)cccc1Cl`, for which the growth is 81.1% in the experiment on NCI-H23 lung; 64% in the experiment on NCI-H226 lung; 69.4% in the experiment on NCI-H322M lung; 87.7% with NCI-H460 lung; 66% in the experiment on HOP-92 NSCLC; 77% in the experiment with NCI-H522 lung. Also, the growth with A549/ATCC NSCLC was 69.4%; in the experiment with 786-0 renal, 76.6%; in the experiment with COLO 205 colon, 84.9%; with DU-145 prostate, 91.2%; with K-562 leukemia it was 70.8%; with MALME-3M melanoma, 87.6%. In addition, the growth in the experiment with MDA-MB-231 breast is 75%; in the experiment with RXF 393 renal it was 81.5%; in the experiment with SF-268 CNS, 79.9%; in the experiment on SF-295 CNS, 81.9%; with SF-539 CNS, 87.5%; in the experiment on UACC-257 melanoma, 90.3%. In addition, in the experiment with M14 melanoma, the growth was 94.9%.
Turning to `C=CCN(CCOC(=O)c1ccc([N+](=O)[O-])cc1)CCOC(=O)c1ccc([N+](=O)[O-])cc1`, the growth in the experiment on NCI-H23 lung was 106%; in the experiment with NCI-H226 lung, 94.9%; with NCI-H322M lung, 91.1%; in the experiment on NCI-H460 lung, 115%; in the experiment with HOP-92 NSCLC, 87.1%; in the experiment on NCI-H522 lung, 95.3%. In addition, the growth in the experiment with A549/ATCC NSCLC was 102%; in the experiment on 786-0 renal it was 103%; in the experiment on COLO 205 colon it was 112%; in the experiment on K-562 leukemia, 92.3%; in the experiment with MALME-3M melanoma, 98.8%; with MDA-MB-231 breast, 96.2%. Also, the growth was 138% in the experiment with RXF 393 renal; 98% in the experiment on SF-268 CNS; 107% with SF-295 CNS; 110% in the experiment with SF-539 CNS; 97.8% with UACC-257 melanoma; 105% in the experiment on M14 melanoma.
In the case of `COc1ccc([C@@H]2[C@@H](Oc3ccccc3)C(=O)N2c2cc(OC)c(OC)c(OC)c2)cc1F`, the growth in the experiment on NCI-H23 lung was 16.5%; in the experiment with NCI-H226 lung it was 41.5%; in the experiment with NCI-H322M lung, 33.4%; in the experiment on NCI-H460 lung, 7.22% (active); in the experiment with HOP-92 NSCLC, 42%; in the experiment with NCI-H522 lung, -26.1% (active). Moreover, the growth is 13.4% with A549/ATCC NSCLC; 5.88% (active) in the experiment with 786-0 renal; -41.2% (active) in the experiment on COLO 205 colon; 9.48% (active) in the experiment on DU-145 prostate; 4.73% (active) in the experiment on K-562 leukemia; 65.5% in the experiment on MALME-3M melanoma. Further, the growth with MDA-MB-231 breast was 12.4%; in the experiment with RXF 393 renal, 3.39% (active); in the experiment with SF-268 CNS, 25.3%; in the experiment on SF-295 CNS, 3.68% (active); in the experiment on SF-539 CNS, -21.1% (active); with UACC-257 melanoma, 57.3%. For the same compound, the growth in the experiment with M14 melanoma is 5.14% (active).
As to `O=C1c2ccccc2C(=O)c2c1oc1ccc3ccccc3c21`, the growth is 33.7% in the experiment with NCI-H23 lung; 85.5% in the experiment on NCI-H226 lung; 83.1% in the experiment on NCI-H322M lung; 44.9% in the experiment on NCI-H460 lung; 97.5% in the experiment on NCI-H522 lung; 60.8% in the experiment with A549/ATCC NSCLC. The growth in the experiment with 786-0 renal is 101%; with COLO 205 colon it was 107%; with DU-145 prostate it was 85.7%; with K-562 leukemia, 101%; with MALME-3M melanoma, 27.8%; in the experiment with MDA-MB-231 breast it was 60%. The growth in the experiment with RXF 393 renal was 88.2%; in the experiment with SF-268 CNS it was 76.7%; with SF-295 CNS, 93.7%; in the experiment on SF-539 CNS it was 78.3%; in the experiment with UACC-257 melanoma, 77.7%; with M14 melanoma, 57.1%.
Take `Cc1cccc(C(=O)O)n1`: the growth with NCI-H23 lung was 123%; in the experiment on NCI-H226 lung, 93.9%; in the experiment on NCI-H322M lung, 108%; in the experiment on NCI-H460 lung, 105%; in the experiment with HOP-92 NSCLC it was 6.89% (active); in the experiment on NCI-H522 lung, 90.8%. The growth is 102% in the experiment on A549/ATCC NSCLC; 112% with 786-0 renal; 114% in the experiment on COLO 205 colon; 116% with DU-145 prostate; 102% in the experiment with K-562 leukemia; 111% in the experiment with MALME-3M melanoma. Further, the growth is 120% in the experiment with MDA-MB-231 breast; 107% with SF-268 CNS; 98% in the experiment on SF-295 CNS; 99.7% with SF-539 CNS; 105% in the experiment with UACC-257 melanoma; 108% with M14 melanoma.
For `FC(F)(F)C1=NNC(c2ccc3ccccc3c2)=NN1`, the growth in the experiment on NCI-H23 lung was 94.2%; in the experiment with NCI-H226 lung, 87.4%; with NCI-H322M lung, 103%; in the experiment on NCI-H460 lung, 101%; in the experiment on HOP-92 NSCLC it was 95.6%; in the experiment on NCI-H522 lung, 97.2%. Further, the growth with A549/ATCC NSCLC is 102%; in the experiment on 786-0 renal, 107%; with COLO 205 colon, 105%; with DU-145 prostate, 104%; in the experiment on K-562 leukemia it was 95.2%; with MALME-3M melanoma, 107%. Moreover, the growth is 81.9% in the experiment on MDA-MB-231 breast; 123% in the experiment with RXF 393 renal; 100% in the experiment on SF-268 CNS; 93.9% in the experiment with SF-539 CNS; 104% in the experiment with UACC-257 melanoma; 98.3% with M14 melanoma.
